From PubChem
IDE exosite inh: insulin-degrading enzyme (human) exo-site inhibition | 6.3% of 17,000 active | z-score at 20 µM | purified IDE, FL-6b probe fluorescence polarization; stronger effect = lower value | AID 1259349 | P14735;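 active = z-score of -3 or lower, meaning strong loss of probe binding signal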;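 note: His-tagged human IDE residues 42-1019 made in E. coli with 30 nM FL-6b probe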
An asterisk follows results filed as active; ! = not confirmed by another sample. This is one part of a sample in which hits are shown more often than they occur.

SMILES	IDE exosite inh
Cc1cccc(-c2ccc([C@@H]3[C@H]4CN(Cc5cncnc5)CCCCN4[C@H]3CO)cc2)c1	-4.7*
C/C=C/c1ccc([C@H]2[C@@H](CO)N(C(=O)C3CC3)[C@H]2CN(C)S(C)(=O)=O)cc1	5.7
O=C(Cc1cccnc1)N1CC(=O)N2[C@H](C1)[C@@H](c1ccc(/C=C/c3ccccc3)cc1)[C@@H]2CO	-4.7*
C[C@@H]1CCn2cc(nn2)COC[C@@H](c2ccccc2)NC1=O	0.6
O=C(Nc1ccccc1F)N1CCCCN2[C@H](CO)[C@H](c3ccc(/C=C/c4ccccc4)cc3)[C@@H]2C1	-3.9*
C/C=C/c1ccc([C@H]2[C@@H](CO)N(C(C)=O)[C@@H]2CN(CCC)C(=O)C2CCC2)cc1	2.7
C/C=C/c1ccc([C@@H]2[C@H](CN(C)S(C)(=O)=O)N[C@@H]2CO)cc1	3.8
CN(C)C(=O)c1ccc(-c2ccc([C@H]3[C@@H](CO)N4CCCCN(C(=O)C5CC5)C[C@H]34)cc2)cc1	3.7
Cc1ccccc1-c1ccc([C@@H]2[C@H](CO)N3CCCCN(C(=O)Nc4cccc(F)c4)C[C@@H]23)cc1	0.19
O=C(Nc1cccc(F)c1)N1CC(=O)N2[C@H](CO)[C@H](c3ccc(-c4ccccc4F)cc3)[C@H]2C1	-2.6
OC[C@@H]1[C@@H](c2ccc(/C=C/c3ccccc3)cc2)[C@@H]2CN(Cc3cccnc3)CCCCN12	-0.94
O=C(c1ccccn1)N1CC(=O)N2[C@H](CO)[C@H](c3ccc(C#CCc4ccccc4)cc3)[C@@H]2C1	-1.8
N#C[C@@H]1[C@@H](c2ccc(-c3cccc(F)c3)cc2)[C@H](CO)N1S(=O)(=O)c1cccc(F)c1	1.2
N#C[C@@H]1[C@@H](c2ccc(C#Cc3ccccc3F)cc2)[C@H](CO)N1C(=O)c1cccnc1	-2.5
Cc1ccccc1S(=O)(=O)N1CC(=O)N2[C@H](C1)[C@@H](c1ccc(C#CCC(C)C)cc1)[C@@H]2CO	3
CC(C)C#Cc1ccc([C@H]2[C@@H](C#N)N(C(=O)CN(C)C)[C@@H]2CO)cc1	2.4
O=C(C1CCOCC1)N1CC(=O)N2[C@H](CO)[C@H](c3ccc(Br)cc3)[C@@H]2C1	-0.28
N#C[C@@H]1[C@@H](c2ccccc2-c2ccc(F)cc2)[C@@H](CO)N1c1ncc(-c2ccccc2)s1	3
CCCNC(=O)N(C)C[C@H]1[C@H](c2ccccc2)[C@@H](CO)N1C(=O)c1ccccc1	-0.26
COCC(=O)N1CC2(CCN(C(=O)c3cccnc3)CC2)c2c([nH]c3cc(OC)ccc23)[C@@H]1CO	-0.12
COc1ccc(-c2ccc([C@@H]3[C@@H](CO)N(C(=O)C4CCCC4)[C@H]3C#N)cc2)cc1	1.3
COCC#Cc1ccc([C@H]2[C@@H](CO)N3CCCCN(C(=O)Nc4cc(F)ccc4F)C[C@H]23)cc1	-0.3
Cc1cccc(S(=O)(=O)N2CCCCN3[C@H](CO)[C@H](c4ccc(-c5cccnc5)cc4)[C@@H]3C2)c1	4.4
O=C(Cc1ccccc1)N1CC(=O)N2[C@@H](CO)[C@H](c3ccc(-c4cccc(F)c4)cc3)[C@@H]2C1	-2.4
CC(C)C#Cc1ccc([C@@H]2[C@H](CO)N3C(=O)CN(C(=O)NC4CCCC4)C[C@@H]23)cc1	-1.4
SMILES	IDE exosite inh
C[C@@H]1CN([C@H](C)CO)C(=O)c2cc(NS(=O)(=O)c3cn(C)cn3)ccc2O[C@H]1CN(C)S(=O)(=O)c1ccc(F)cc1	-4.5*
COc1ccc(NC(=O)N2C[C@@H]3[C@H](c4ccccc42)[C@H](CO)N3Cc2ccccn2)cc1	0.22
O=C(CCN1CCCCC1)N[C@H]1CC[C@@H](CCn2cc(-c3cccc(F)c3)nn2)O[C@H]1CO	0.21
COCC#Cc1ccc([C@H]2[C@@H](CO)N3CCCCN(Cc4cncnc4)C[C@@H]23)cc1	1.7
COC(=O)c1ccc(CN2CC(=O)N3[C@H](CO)[C@H](c4ccc(-c5ccccc5)cc4)[C@H]3C2)cc1	-0.86
COc1cccc(-c2ccc([C@@H]3[C@H]4CNCC(=O)N4[C@H]3CO)cc2)c1	-2.3
O=C(CN1CCOCC1)N1CCCCN2[C@H](CO)[C@H](c3ccc(-c4ccccc4F)cc3)[C@H]2C1	-0.75
O=C(Nc1cc(F)ccc1F)N1CC(=O)N2[C@H](C1)[C@H](c1ccc(-c3cccnc3)cc1)[C@@H]2CO	-1.8
CC(C)NC(=O)N1CCCCN2[C@H](CO)[C@@H](c3ccc(C#C[C@@H](C)O)cc3)[C@H]2C1	0.065
CCCNC(=O)N1CCC2(CC1)CN(Cc1cccc(OC)c1)[C@H](CO)c1[nH]c3cc(OC)ccc3c12	-4.6*
CCCC#Cc1ccc([C@@H]2[C@H](CO)N3CCCCN(Cc4cncnc4)C[C@@H]23)cc1	0.051
O=C(c1ccccc1)N1CC(=O)N2[C@@H](CO)[C@@H](c3ccc(C#Cc4ccccc4)cc3)[C@@H]2C1	-9.1*
O=C(c1cccc(F)c1)N1CCCCN2[C@H](C1)[C@H](c1ccc(-c3ccccc3)cc1)[C@@H]2CO	2
